D1 PAM = potentiators of human D1 dopamine receptor | P21728 | HEK293 TREx D1 cells, calcium flux, dopamine EC20 potentiation | potentiation, % at 10 µM | hit rate 0.036% among 360,000 | AID 504651; in the data active = potentiation above about 30%; note: 0% is about no effect
D1 antagonist = antagonists of human D1 dopamine receptor. HEK293 TREx D1 cells, calcium flux, dopamine EC80; active compounds read low. P21728. AID 504652. hit rate 3.2% among 360,000. activity change, negative = inhibition, % at 10 µM; in the data active = activity change below about -30%; note: % is set by controls: 0 for no effect and ±100 for the full control effect
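HEK293 T-REx cells expressing inducible, force-coupled D1 receptor; no-wash Ca dye, 30–90 min RT. Cmpd → 180 s read at 1 Hz → EC80 DA → 180 s read.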
Epigenetic derep = epigenetic control regulation, reporter derepression. Potency, µM (titrated, usually from 53.9 µM), for inactives: top-dose GFP activation, actives largely listed as activators. hit rate 0.2% among 280,000. AID 1865. murine LDR cells, GFP reporter derepression, 30 h; active = well fitted activation curve with a large enough effect; inconclusive = small, poorly fitted or top-dose-only effect; note: potency is the fitted concentration of half-maximal effect; % of control where 0% means no effect; nearly all actives have a fitted effect of over 60% in size
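Murine LDR cells carrying a silenced, genomically integrated CMV-driven GFP reporter were exposed to compound for 30 hours at 37 C. After PBS washes, GFP-positive cells (20–120 um objects) were counted by laser-scanning microplate cytometry.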
TRHR agonist = activates the human TRH receptor; TRHR cells, calcium flux fluo-8, FDSS agonist mode; P34981; activation, % at 2 µM; hit rate 0.18% among 360,000; AID 493084; note: 0% is about no effect
Target sequence (P34981 whole entry, looked up): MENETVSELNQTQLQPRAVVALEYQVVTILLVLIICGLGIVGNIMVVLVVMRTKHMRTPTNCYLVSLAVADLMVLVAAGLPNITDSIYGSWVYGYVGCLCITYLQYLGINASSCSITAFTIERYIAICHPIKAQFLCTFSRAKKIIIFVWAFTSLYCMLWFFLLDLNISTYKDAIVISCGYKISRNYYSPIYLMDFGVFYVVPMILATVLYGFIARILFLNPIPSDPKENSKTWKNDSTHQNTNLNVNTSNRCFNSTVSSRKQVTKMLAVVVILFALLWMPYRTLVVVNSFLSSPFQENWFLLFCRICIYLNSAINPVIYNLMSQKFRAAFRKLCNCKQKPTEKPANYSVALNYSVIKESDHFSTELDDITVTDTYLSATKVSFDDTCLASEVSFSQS
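Agonist-mode FDSS calcium read (Ex 480/Em 530, 1 s cycles) in 1536-well TRHR cells with fluo-8 dye, after 10-cycle baseline and 23 nL compound addition; TRH at EC20 (10 nM final) added afterwards for the enhancer phase.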
TRHR enhancer = allosteric enhancers of human TRH receptor; enhancement, % at 2 µM; hit rate 0.66% among 360,000; TRHR cells, fluo-8 calcium fluorescence, EC20 TRH enhancement; in the data active = enhancement above about 30%; note: 0% is about no effect
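Enhancer read-out: after compound pinning and an initial kinetic agonist-mode read, an EC20 of TRH (10 nM final) was injected and fluo-8 calcium signal (Ex 480/Em 530) followed at 1 s/cycle for 100 cycles in TRHR-expressing cells.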
D1 agonist = activates the human D1 dopamine receptor; P21728; HEK293 T-REx D1 cells, calcium flux, agonist mode; activation, % at 2 µM; hit rate 1% among 360,000; note: 0% is about no effect
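Tetracycline-induced HEK293 TREx D1 cells, force-coupled to calcium signalling, were dye-loaded with a no-wash calcium kit. Compound was pin-added after a 10 s baseline. Fluorescence was read kinetically at 1 cycle/s for 180 s, with calcium rises flagged as agonism.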
* marks the source's active call; other numbers are inactive results; ? = inconclusive; nt = not tested or not shown; [ ] = remark or other dose. Sampled rows, rich in hits. Any-hit rate of the full collection: about 4.6%. Cut-off read from the data, not from the text of the source, unless noted: active = activation above about 30%; inactive = the rest.

SMILES | D1 PAM | D1 antagonist | Epigenetic derep | TRHR agonist | TRHR enhancer | D1 agonist
COc1ccc(OC)c(NC(=O)C2CCN(S(=O)(=O)c3ccc4c(c3)CCCC(=O)N4)CC2)c1 | -9 | 2 | -1% | 0 | 5 | -1
O=C(Nc1nnc(C2=COCCO2)o1)c1ccc(Cl)cc1 | 5 | -21 | 0% | 0 | 12 | -1
CC(=O)C1=C(OC(=O)C(C)C)c2ccccc2S(=O)(=O)N1Cc1ccccc1 | -2 | -5 | 2% | 0 | -6 | 0
CC(C)=CCC/C(C)=C/CO/N=C1/C[C@@H](O)[C@@H](O)[C@@H]2[C@H]3C(=O)N(c4ccc(F)cc4F)C(=O)[C@@H]3CC[C@@H]12 | nt | nt | 0%[10.1 µM] | nt | nt | nt
COc1ccc(OC)c(S(=O)(=O)N2Cc3ccccc3CC2C(=O)Nc2ccc(C(C)=O)cc2)c1 (centres undefined) | -2 | -1 | 3% | 1 | -7 | 6
Cc1ccc(S(=O)(=O)NCCSc2nnnn2-c2cc(C)ccc2C)cc1 | -1 | -40* | 4% | 1 | 8 | 10
Cc1cc(C)n2nc(CNC(=O)c3ccc(Cl)cc3)nc2n1 | -1 | 6 | 3% | 1 | -9 | 2
CCOC(=O)c1ccccc1NC(=O)N1CCC(CN2CCCCC2)CC1 | 1 | 5 | -1% | 1 | 13 | -1
CN(C)CCCN(C(=O)c1ccc2c(c1)CCCC2)c1nc2ccc(F)cc2s1 | -4 | 6 | 0% | 0 | -4 | 10
CO[C@@H]1COC(=O)C/C=C\[C@@H](C)[C@H](OC)COC(=O)C/C=C\[C@H]1C | nt | nt | 1%[10.1 µM] | nt | nt | nt
Cc1nc(NC(=O)C2CC2)sc1C(=O)Nc1ccccc1 | -6 | -38* | nt | 1 | -4 | 0
Nc1c(C(=O)Nc2ccccc2)nnn1Cc1ccc(F)cc1Cl | 2 | -31* | 0% | 16 | 0 | 88*
COc1ccc(S(=O)(=O)N(CC(=O)Nc2ccc(Br)cc2)Cc2ccccc2)cc1 | -2 | -6 | 4% | 2 | -2 | 9
CCOc1ccc(Sc2cc(C(=O)NCCCOC)c3ccccc3n2)cc1 | 4 | 4 | 4% | -1 | -7 | -3
CCc1ccccc1NC(=O)Nc1cc(C(=O)NCc2ccc(C)cc2)ccc1N1CCCC1 | 0 | -5 | 0% | -1 | 4 | -2
CC1=NN(C(=O)c2ccccc2-n2cccc2)C(O)(C(F)(F)F)C1 (centres undefined) | -6 | -50* | 0% | 0 | 6 | 1
Fc1ccc(CNCCCSc2nnnn2-c2ccccc2)cc1 | 5 | -43* | 0% | -1 | 6 | 161*
COc1ccc(C(=O)N2CCC(C(=O)Nc3ccc(Cl)cc3)CC2)cc1 | -3 | -42* | 1% | -1 | 8 | 16
Cn1nc(C(F)(F)F)c2cc(NC(=O)OCc3ccc(F)cc3)sc21 | -4 | -20 | -1% | 0 | 1 | 5
Cc1cc(C)c(S(=O)(=O)Nc2cccc(-n3cnnn3)c2)c(C)c1 | -1 | -16 | nt | 0 | -4 | 6
O=C(NCc1ccncc1)C1CCN(S(=O)(=O)c2cccc(C(F)(F)F)c2)CC1 | -5 | 1 | nt | 0 | 3 | 1
N#Cc1ccc(Oc2c(Cl)cncc2Cl)cc1 | -3 | 7 | nt | 0 | 37* | 4
COc1cccc(-n2c(SCC(=O)c3ccc(Cl)cc3)nc3c([nH]c4ccccc43)c2=O)c1 | -1 | 0 | 0% | 1 | 1 | 2
Cc1ccc2nc(/C(C#N)=C/c3ccc(-c4cccc(Cl)c4)o3)[nH]c2c1 | 1 | 1 | ? | 59* | 4 | 277*
Cc1ccc(CNC(=O)c2sc3nc(-c4ccccc4)cn3c2C)cc1 | -5 | -6 | 3% | 1 | -2 | 1
SMILES | D1 PAM | D1 antagonist | Epigenetic derep | TRHR agonist | TRHR enhancer | D1 agonist
C/C(=N/NC(N)=S)c1cc2ccc(O)cc2oc1=O | -5 | 6 | 2% | 4 | 2 | 6
COc1ccccc1NC(=O)CN1CCCN(S(=O)(=O)c2ccc(Br)cc2)CC1 | -2 | -2 | -1% | 0 | -10 | 0
COC(=O)c1cc(OC)c(OC)cc1NC(=S)N1CCN(Cc2ccccc2)CC1 | -4 | -32* | -2% | 0 | 10 | -1
COC(=O)c1ccc(OC(=O)CN2C(=O)c3ccccc3C2=O)cc1 | -3 | -34* | nt | 1 | -2 | 6
CC1CCN(S(=O)(=O)c2nnc(NC(=O)c3cccc(F)c3)s2)CC1 | 5 | 5 | 13µM* | 1 | 5 | 2
O=C(NCc1ccc(Cl)cc1Cl)C1CC(=O)N(Cc2ccccc2)C1 (centres undefined) | -2 | -31* | -1% | 1 | -7 | -2
NS(=O)(=O)c1ccc(CCNCc2ccccc2OCc2ccc(Cl)cc2)cc1 | -8 | -48* | nt | 2 | -6 | 53*
Cc1ccc(C)c(NC(=O)c2nnn(Cc3ccccc3C)c2N)c1 | 13 | 6 | -1% | 0 | 9 | 11
COc1ccc(CN2C(=O)CC(Cc3cc(C)cc(C)c3)C2=O)cc1OC (centres undefined) | -9 | -43* | 0% | -1 | 3 | 2
C=CCN=C1N[C@@H](c2ccc(Br)cc2)C(C(=O)OC)=C(C)N1Cc1ccccc1 | 0 | 22 | nt | 1 | -8 | 31*
Cc1ccc(Cn2cc(CCC(=O)NC3CCCCC3)c3ccccc32)cc1 | 1 | 1 | 3% | 0 | 2 | 0
CCOc1ccc2c(c1)c(=O)c(C(=O)c1ccc(CC)cc1)cn2CC(=O)Nc1ccc2c(c1)OCCO2 | 3 | 3 | 5% | 0 | 6 | -1
OC(CNC1CCCCC1)COCCOc1ccc(Br)cc1 (centres undefined) | -1 | -30* | 1% | 0 | -1 | 48*
Cc1ccc(C)c(-c2nnc(NC(=O)c3ccc4c(c3)OCCO4)o2)c1 | -2 | -37* | 7% | 0 | -4 | 8
O=C(NCCc1c[nH]c2ccccc12)/C(=C\c1cccs1)NC(=O)c1ccccc1 | -7 | -42* | 0% | 0 | -2 | 0
CC(=O)C1=C(C)N(Cc2ccccc2)C(=O)N[C@H]1CCc1ccccc1 | -3 | -31* | 0% | 0 | 2 | 16
C=CCc1ccccc1OCc1nc2ccccc2n1CC | -1 | -1 | 0% | 0 | -7 | 15
Cc1nn(-c2ccccc2)c2sc(C(=O)NC3CCCCC3)cc12 | -3 | -52* | 0% | 0 | -2 | 2
COc1ccc(CNC(=O)COC(=O)CO/N=C(\C)c2ccc3c(c2)OCO3)cc1 | -6 | -33* | nt | -1 | 8 | -1
O=C(Nc1ccc2c(c1)OCO2)C1CCCCC1 | 0 | 3 | nt | 0 | 0 | 5
Cc1ccc(C(=O)N/C(=C\c2cccc([N+](=O)[O-])c2)C(=O)OCN2C(=O)c3ccccc3C2=O)cc1 | 0 | -48* | -1% | -2 | -1 | 5
